Structures are written as SMILES. Values joined by “and” are separate entries in the source; they are usually repeats but may differ in a detail not shown here. Equal entries are not always repeated. Inconclusive results are not listed. Where a call stands in place of a potency, no number is given. Active and inactive are the calls of the source. Calls follow the shape of the dose curve; as a rule, active = well fitted cell-killing curve with a large enough effect in the repeat runs; inconclusive = weak or mixed curves; inactive = no such curve, though single readings can be large or run the other way.
Potency is read from the fitted curve at half-maximal effect.

This test can be described thus: qHTS assay to identify small molecule agonists of the peroxisome proliferator-activated receptor delta (PPARd) signaling pathway - cell viability counter screen (AID 743211). Also: nearly all actives have a fitted effect of over 55% in size. The note with it: PPARd-bla HEK293H viability, CellTiter-Glo luminescence, 17 h; series mostly up to 62.6 µM. The text has this: U.S. Tox21 Program National Center for Advancing Translational Sciences [NCATS] NIH Chemical Genomics Center [NCGC] U.S. Environmental Protection Agency [EPA] National Institutes of Environmental Health Sciences [NIEHS] National Toxicology Program [NTP] U.S. Food and Drug Administration [FDA] Tox21 Assay Overview: The peroxisome proliferator-activated receptors (PPARs) are lipid-activated transcription factors of the nuclear receptor superfamily with three distinct subtypes namely PPAR alpha, PPAR delta (PPARd) and PPAR gamma. All these subtypes heterodimerizes with Retinoid X receptor (RXR) and have different physiological functions. […] To identify the compounds that activate PPAR-delta signaling, GeneBLAzer PPAR delta UAS-bla HEK293H cell line (Invitrogen, Carlsbad, CA, USA) containing a beta-lactamase reporter gene under the control of an Upstream Activator Sequence (UAS) was used to screen the Tox21 compound library. The cytotoxicity of the Tox21 compound library against the PPARd-bla cell line was tested in parallel by measuring the cell viability using CellTiter-Glo assay (Promega, Madison, WI) in the same wells.
Tox21 Assay Protocol Summary: PPARd-bla cells were dispensed at 3000 cells/6uL/well in 1536-well black wall/clear bottom plates using a Multidrop Combi (Thermo Fisher Scientific, Waltham, MA) dispenser. After the assay plates were incubated at 37 C and 5% CO2 for 5 h, 23 nL of compounds dissolved in DMSO, positive controls or DMSO only was transferred to the assay plate by a Pintool station (Kalypsys, San Diego, CA). The assay plates were incubated at 37C for 17 h. After 1 uL of LiveBLAzerTM B/G FRET substrate was added using a Bioraptr Flying Reagent Dispenser (FRD) workstation (Beckman Coulter, Indianapolis, IN, USA), the plates were incubated at room temperature for 2 h, and fluorescence intensity was measured by an Envision plate reader (PerkinElmer, Shelton, CT). For cell viability readout that measures cytotoxicity, 3 ul/well of CellTiter-Glo reagent was added into the assay plates using a Bioraptr FRD. After 30 min incubation at room temperature, the luminescence intensity in the plates was measured using a ViewLux plate reader (PerkinElmer).
As for `O=S(=O)(O)c1ccc(N=Nc2c(O)ccc3ccccc23)cc1`, the Potency result is “inactive”.

Take `CCCNCCC`: the Potency entry is “inactive”.

As for `O=C1CCCCCCCCCCCCCCCO1`, the Potency result was “inactive”.

As for `OC/C=C/CO`, the Potency entry is “inactive”.

Take `CC(C)Cn1cnc2c(N)nc3ccccc3c21`: the Potency entry was “inactive”.

For the molecule `CC1(C)CCC[C@]2(C)[C@H]3CCO[C@]3(C)CC[C@@H]12`, the Potency result is “inactive”.

In the case of `Cc1cc(C(C#N)c2ccc(Cl)cc2)c(Cl)cc1NC(=O)c1cc(I)cc(I)c1O` (stereo not given), the Potency was 29.8 µM (active).

As for `COC(=O)c1ccccc1OC`, the Potency entry is “inactive”.

With `Cc1c(N)cccc1C(F)(F)F`, the Potency result was “inactive”.

As for `c1cnccn1`, the Potency result is “inactive”.

For the molecule `O=C(Oc1ccccc1)Oc1ccccc1`, the Potency result was “inactive”.

`CCCCCCCCCCCCCC[N+](C)(C)C`: the Potency was 37.6 µM (active) and 24.5 µM (active) and 26.6 µM (active).

Take `Cc1cc(C)c(/C=C2\C(=O)Nc3ccccc32)[nH]1`: the Potency entry is “inactive”.

Take `C1CCC(SSC2CCCCC2)CC1`: the Potency result is “inactive”.

Turning to `CCCCCCCCCCCCCCCC[N+](C)(C)CC`, the Potency was 21.9 µM (active) and 29.8 µM (active).

Consider `COc1cc2nc(N3CCN(C(=O)c4ccco4)CC3)nc(N)c2cc1OC`, for which the Potency result is “inactive”.

For the molecule `FC(F)(F)c1cccc(Cl)c1`, the Potency result is “inactive”.

Regarding `CC(CO)Oc1ccccc1` (stereo not given), the Potency entry is “inactive”.

On to `c1ccsc1`, for which the Potency result is “inactive”.

For the molecule `COC(=O)c1ccccc1C`, the Potency entry is “inactive”.

Consider `O=C(Nc1ccc2c(O)c(N=Nc3ccc(N=Nc4ccc(S(=O)(=O)O)cc4)cc3)c(S(=O)(=O)O)cc2c1)c1ccccc1`, for which the Potency result is “inactive”.

Regarding `Cc1cccc(C(=O)O)c1O`, the Potency entry was “inactive”.

As for `CCCC[P+](C)(CCCC)CCCC`, the Potency result is “inactive”.

Turning to `Cc1cc(=O)oc2cc(O)cc(O)c12`, the Potency result is “inactive”.

As for `C[C@H]1NCc2cc(-c3ccc4c(=O)c(C(=O)O)cn(C5CC5)c4c3OC(F)F)ccc21`, the Potency result is “inactive”.

On to `OCC(F)(F)F`, for which the Potency entry is “inactive”.

In the case of `CCCC(=O)OCCc1ccccc1`, the Potency entry was “inactive”.

For the molecule `OC[C@@H](O)[C@@H](O)CO`, the Potency entry is “inactive”.

For `CC1(C)CC(O)CC(C)(C)N1`, the Potency entry was “inactive”.

As to `Fc1ccc(C(c2ccc(F)cc2)N2CCNCC2)cc1`, the Potency was 7.5 µM (active).

For the molecule `CN(C)CCN1CCN(c2cccc(Cl)c2)C1=O`, the Potency result was “inactive”.

On to `CC(C)=CCC1=C(O)c2ccccc2C(=O)C1=O`, for which the Potency result was “inactive”.

Turning to `C=C(CC)C(=O)c1ccc(OCC(=O)O)c(Cl)c1Cl`, the Potency entry is “inactive”.

`Cc1nc2n(c(=O)c1CCN1CCC(c3noc4cc(F)ccc34)CC1)CCCC2`: the Potency entry is “inactive”.

As for `C=CCn1c(=O)n(CC=C)c(=O)n(CC=C)c1=O`, the Potency result was “inactive”.

Regarding `Cc1c(F)c(N2CCNC(C)C2)cc2c1c(=O)c(C(=O)O)cn2C1CC1` (stereo not given), the Potency entry is “inactive”.

With `Cc1c2ccccc2c(C)c2c1ccc1ccccc12`, the Potency was 48.5 µM (active) and 38.9 µM (active).

For `CC(=O)Oc1cc2c(s1)CCN(C(C(=O)C1CC1)c1ccccc1F)C2` (stereo not given), the Potency entry was “inactive”.

Consider `C[Si](Cl)(c1ccccc1)c1ccccc1`, for which the Potency result is “inactive”.

`CC(C)(C)c1ccc(C(O)CCCN2CCC(C(O)(c3ccccc3)c3ccccc3)CC2)cc1` (stereo not given): the Potency is 10.6 µM (active).

The values are drawn from PubChem BioAssay (Tox21).
